Compounds with a hit are over-represented: about 3.5% of the library has one in this group of screens.
mHTT CaM bind – mutant huntingtin-calmodulin interaction inhibitors – biochemical, AlphaScreen, primary screen; P42858; AlphaScreen His-mHTT/GST-CaM binding, luminescence; inhibition, % at 15 µM; hit rate 3.6% among 190,000; AID 1671202, 2021;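 further: 0% = both proteins with DMSO and 100% = one protein alone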
Pf apPOL inh – Pf-apPOL inhibitors, biochemical, fluorescence; Plasmodium falciparum apicoplast DNA polymerase (apPOL); Recombinant Pf-apPOL, molecular beacon fluorescence, 1.5 h; inhibition, % at 10 µM; hit rate 0.25% among 210,000
* = called active by the depositor. No stated cut-off is given here; in the data, active means inhibition above about 50%; inactive means the rest.

O=C(CCc1ccccc1)N1CCC(N2CCC(C(=O)N3CCCCC3)CC2)CC1 was read as mHTT CaM bind 4 and Pf apPOL inh -5.
c1ccc(Nc2nc(-c3ccc4c(c3)OCO4)cs2)nc1 was read as mHTT CaM bind 37 and Pf apPOL inh 4.
CCCC(=O)N1CCCC1c1nc2cc(-c3ccc(N(C)C)cc3)ccc2o1 (configuration not stated) was read as mHTT CaM bind 86* and Pf apPOL inh -8.
`Cc1nc(-c2ccncc2)nc2c1CCC(=O)N2CCC1=CCCCC1` gave mHTT CaM bind 13 and Pf apPOL inh 6.
For CCNC(=O)c1cccc2c1CCN2C(=O)CC the results were mHTT CaM bind 100* and Pf apPOL inh 0.
`COc1cccc(C2CC(c3ccc(C)c(C)c3)=NC3(CCN(C(C)=O)CC3)N2)c1O` (configuration not stated) gave mHTT CaM bind 39 and Pf apPOL inh 1.
Screening CC1(C)C=C(N2CCN(C3=CC(C)(C)NC(C)(C)C3)CC2)CC(C)(C)N1 returned mHTT CaM bind -3 and Pf apPOL inh -10.
`COCC(=O)N1CCc2c(c(C(=O)NCc3ccccc3)nn2C)C1` gave mHTT CaM bind 19 and Pf apPOL inh 2.
`COc1ccccc1C1CC(c2ccc(F)cc2)=NN1C(=O)CN1CCCCC1` (configuration not stated) gave mHTT CaM bind 100* and Pf apPOL inh 0.
Screening CCCCCC(O)C=CC1C(O)CC(=O)C1CC=CCCCC(=O)O (configuration not stated) returned Pf apPOL inh -6.
`CCN1c2ccc(C)cc2C(=O)NC12CCN(C(=O)c1ccc(Cl)cc1)CC2` gave mHTT CaM bind -6 and Pf apPOL inh -4.
Screening CCN(CC)C1C(=O)Nc2ccc(Cl)cc2C1c1ccccc1 (configuration not stated) returned mHTT CaM bind 95* and Pf apPOL inh 7.
For Cn1c(=O)c2c(ncn2CCCO)n(C)c1=O the results were mHTT CaM bind -4.
COc1ccccc1NC(=O)c1ccnc(N2CCC(C(=O)Nc3ccc(F)cc3)CC2)c1 was read as mHTT CaM bind -1 and Pf apPOL inh 3.
COc1ccc(C2SCCN2C(=O)c2ccccc2C(=O)O)cc1Br (configuration not stated) was read as mHTT CaM bind 5 and Pf apPOL inh 0.
For Cc1cc(S(=O)(=O)N=C2C=CC(=O)c3ccccc32)ccc1Cl the results were mHTT CaM bind 90* and Pf apPOL inh -5.
For COc1ccc(C2=N/C(=C\c3ccc(C)cc3)C(=O)O2)cc1OC the results were mHTT CaM bind 12 and Pf apPOL inh -1.
For O=C(c1ccc2c(c1)nc1n2CCCCC1)N1CCN(c2ccccc2)CC1 the results were mHTT CaM bind 11 and Pf apPOL inh -5.
Screening O=C(CCc1cc2ccccc2[nH]c1=O)N1CCCCC1 returned mHTT CaM bind -7 and Pf apPOL inh -3.
Cc1cccc(C(C)(C)C)c1OCCN1CCOCC1 was read as mHTT CaM bind 0 and Pf apPOL inh -7.
Screening CC(=O)Nc1ccc(-c2noc(C3CCCN(C(=O)c4ccc(C#N)cc4)C3)n2)cc1 (configuration not stated) returned mHTT CaM bind 7 and Pf apPOL inh 1.
O=C(Nc1cccc2c1C(=O)NC2=O)c1ccc(Cl)s1 was read as mHTT CaM bind 100* and Pf apPOL inh 1.
O=C(c1ccc(OCC2CCN(C(=O)c3ccoc3)CC2)cc1)N1CCCCC1 was read as mHTT CaM bind 12 and Pf apPOL inh -6.
COCCCNC(=O)C1CCN(c2cnn(Cc3ccccc3)c(=O)c2)CC1 was read as mHTT CaM bind -2 and Pf apPOL inh -1.
`Brc1cccc(CN2CCC(N3CCCCCC3)CC2)c1` gave mHTT CaM bind -2 and Pf apPOL inh 70*.
Cc1ccc(CN2CCC(C(=O)N(CCc3ccccc3)Cc3ccccc3)CC2)o1 was read as mHTT CaM bind 58* and Pf apPOL inh 1.
`COc1ccc(/C=C2/N=C(c3ccccc3F)OC2=O)cc1OC` gave mHTT CaM bind 23 and Pf apPOL inh -3.
`CN(C)CCCN(C(=O)c1cccc(C(F)(F)F)c1)c1nc2ccc(F)cc2s1` gave mHTT CaM bind 55* and Pf apPOL inh -9.
For COc1cc(OC)cc(C(=O)N2CCCC3(C2)Nc2ccccc2NC3=NC(C)(C)C)c1 (configuration not stated) the results were mHTT CaM bind 21 and Pf apPOL inh 4.
For CCCC1c2cccn2CCN1C(=O)Nc1ccc(C)c(Cl)c1 (configuration not stated) the results were mHTT CaM bind 80* and Pf apPOL inh -7.

Assay outcomes: PubChem, University of Kansas High Throughput Screening Laboratory
